Laboratory results: ChEMBL document CHEMBL3433997, “St. Jude Leishmania screening dataset” (2016)
Several values for one entry are separate records, joined by “and”; a condition that tells them apart may be missing. Equal values may be shown once.

What follows are molecules tested against Solute carrier family 2, facilitated glucose transporter member 1 (Homo sapiens) (UniProt P11166) (assay: ST_JUDE_LEISH: Cytotoxicity at 2uM final concentration against transgenic Leishmania Mexicana promastigotes LmGLUT1 that are glucose transport deficient and complemented with the human glucose transporter GLUT1. Activity is measured by DNA content using SYBR green in vitro).
Solute carrier family 2, facilitated glucose transporter member 1 (Homo sapiens), sequence (P11166 whole entry): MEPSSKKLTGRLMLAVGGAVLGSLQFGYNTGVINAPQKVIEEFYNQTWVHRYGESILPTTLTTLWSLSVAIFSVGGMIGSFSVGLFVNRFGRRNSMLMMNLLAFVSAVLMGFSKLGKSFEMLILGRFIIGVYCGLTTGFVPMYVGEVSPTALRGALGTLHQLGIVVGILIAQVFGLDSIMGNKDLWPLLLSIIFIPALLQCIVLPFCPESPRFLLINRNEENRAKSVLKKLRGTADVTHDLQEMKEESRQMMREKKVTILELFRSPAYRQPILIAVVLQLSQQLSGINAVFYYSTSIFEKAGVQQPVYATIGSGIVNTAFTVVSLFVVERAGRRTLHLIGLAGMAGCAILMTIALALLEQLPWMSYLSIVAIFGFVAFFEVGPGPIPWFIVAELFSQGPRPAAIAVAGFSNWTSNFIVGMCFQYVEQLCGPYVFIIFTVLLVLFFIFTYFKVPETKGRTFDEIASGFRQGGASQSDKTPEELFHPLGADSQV
Type: functional

Row | SMILES | inhibition
1 | O=C(CC1CCCC1)N(CC1CCN(Cc2ccc(C(F)(F)F)cc2)CC1)c1ccc(N2CCOCC2)c(F)c1 | 13.5%
2 | Cc1cccc(C(=O)Nc2ccnc(N(C)C3CCN(Cc4cccc(O)c4)CC3)c2)c1 | 3.06%
3 | O=C(c1cc(C(F)(F)F)cc(C(F)(F)F)c1)N1CCC(CCN2CCC3(CC2)C(=O)NCN3c2ccccc2)CC1Cc1ccc(Cl)c(Cl)c1 (centres undefined) | 6.32%
4 | O=C(CCc1ccco1)NC1CCN(CC2(c3ccc(Cl)cc3)CCC2)CC1 | 9.68%
5 | O=C(/C=C/C=C/c1ccccc1)NC1CCC(CN2CCC(c3c[nH]c4ccccc34)CC2)CC1 (centres undefined) | 2.53%
6 | COc1cccc(C(=O)C2CC2CN2CC=C(c3c[nH]c4cccc(Br)c34)CC2)c1 (centres undefined) | 1.59%
7 | CC(=O)Nc1ccc(CN2CCC(N(C)c3cc(NC(=O)c4cccs4)ccn3)CC2)cc1 | -1.53%
8 | COc1ccc(C(=O)C2CC2CN2CC=C(c3c[nH]c4ccc(OC)nc34)CC2)cc1 (centres undefined) | 1.91%
9 | Cc1[nH]c2ccc([N+](=O)[O-])cc2c1C1=CCN(C)CC1 | 1.47%
10 | Cc1nc2ccccc2n1C1CC2CCC(C1)N2Cc1nccn1-c1ccccc1 (centres undefined) | 0.86%
11 | O=C(Nc1ccc(CN2CCC(c3c[nH]c4ccc(O)cc34)CC2)cc1)c1ccc(-c2ccccc2)cc1 | 5.73%
12 | COC(=O)C(C)(C)c1ccc(CC(C)NCC(O)c2cccc(C(F)(F)F)c2)cc1 (centres undefined) | 10.5%
13 | Cc1[nH]c2cc(Cl)ccc2c1C1=CCN(CCCCC2(C)C(=O)Nc3c(F)cccc32)CC1 (centres undefined) | 1.41%
14 | S=C(NCC1CCCCC1)NC1CCC(CN2CCC(c3c[nH]c4ccccc34)CC2)CC1 (centres undefined) | 1.87%
15 | Cc1ccc(-n2nc(C)c3c2NC(=O)CSC3c2ccsc2)cc1 (centres undefined) | 9.48%
16 | CC1(C)CCCN(C(=O)Cc2ccc3c(c2)CCCC3)C1CN1CC=CC1 (centres undefined) | 8.1%
17 | CC[C@H]1CN2CC[C@H]1C[C@@H]2[C@@H](OC(=O)c1ccc(Cl)cc1)c1ccnc2ccc(OC)cc12 | 1.77%
18 | O=C(C=Cc1ccccc1C(F)(F)F)NC1CCC(CN2CCC(c3c[nH]c4ccccc34)CC2)CC1 (centres undefined) | 8.82% and 9.04%
19 | CN1CC=C(c2csc3ccc(NC(=O)Nc4ccc(-c5ccncc5)c(Cl)c4)cc23)CC1 | 0.03%
20 | Oc1ccc(CN2CCN(CCOC(c3ccccc3)c3ccccc3)CC2)cc1Cl | 0.53%

Row | SMILES | inhibition
21 | CC[C@H]1CN2CC[C@@H]1C[C@H]2[C@H](O)c1cc(N2CCC(C(N)=O)CC2)nc2ccc(OC)cc12 | 8.84%
22 | CCC(C)CN1CCC(N(C)c2cc(NC(=O)c3cccc(C)c3)ccn2)CC1 (centres undefined) | -1.69%
23 | CC(Cc1ccc(OCCOc2ccccc2)cc1)NCC(O)c1cccc(Cl)c1 (centres undefined) | 0.57%
24 | COc1cc(/C=C/C(=O)NC2CCC(CN3CCC(c4c[nH]c5ccccc45)CC3)CC2)ccc1O (centres undefined) | 0.32% and 3.25%
25 | COC(=O)/C=C/c1ccc(CC(C)NCC(O)c2cccc(Br)c2)cc1 (centres undefined) | 1.85%
26 | CC(Cc1ccc(OCCCCOc2ccccc2)cc1)NCCC1CCCN1C (centres undefined) | 103%
27 | CN(C)c1cccc(CCNCCc2c[nH]c3ccc(Cl)cc23)c1 | -1.51%
28 | Cc1[nH]c2ccccc2c1C1=CCN(CC2CC2C(=O)c2ccccc2)CC1 (centres undefined) | 10.7%
29 | CCc1ccc(CC(C)NCC(O)c2ccccc2)cc1 (centres undefined) | 1.06%
30 | O=C(/C=C/c1c(Cl)cccc1Cl)NC1CCC(CN2CCC(c3c[nH]c4ccccc34)CC2)CC1 (centres undefined) | 5.03% and 4.85%
31 | CC(Cc1ccc(S(=O)(=O)N(C(C)C)C(C)C)cc1)NCC(O)c1cccc(C(F)(F)F)c1 (centres undefined) | -0.77%
32 | CCN1CCC(N2CCC(n3c(C)nc4cc(C(F)(F)F)ccc43)CC2)CC1 | 3.01%
33 | COc1ccc(C(=O)C2CC2CN2CC=C(c3c(C)[nH]c4ccccc34)CC2)cc1 (centres undefined) | -1.12%
34 | Cc1cc(CN2CCN(CCOC(c3ccccc3)c3ccccc3)CC2)ccc1O | 16%
35 | COc1ccc(OC)c(C=CC(=O)NC2CCC(CN3CCC(c4c[nH]c5ccccc45)CC3)CC2)c1 (centres undefined) | -2.94%
36 | Cn1c(C2CC3CCC(C2)N3CC2CCC(NC(=O)/C=C/c3ccc(Cl)c(Cl)c3)CC2)nc2ccccc21 (centres undefined) | 4.11%
37 | CCOC(=O)c1c(CN2CCN(C)CC2)n(Cc2ccccc2)c2cc(Br)c(O)cc12 | 17.4%
38 | CCOc1ccc2nccc([C@@H](O)[C@@H]3C[C@@H]4CCN3C[C@@H]4CC)c2c1 | 1.23% and 2.9%
39 | O=C(/C=C/c1ccc(Cl)c(Cl)c1)NCc1ccc(CN2CCC(c3c[nH]c4ccccc34)CC2)cc1 | 2.64%
